Assay outcomes deposited in PubChem by several laboratories.
In the library only some 1.3% were active in any assay of this set; here they are far more common.
NCOA2 inhibitor – inhibition of GAL4-SRC2 driven luciferase reporter, primary screen, SRC2 inhibitor project, cell-based, luminescence; HEK293 GAL4-SRC2 luciferase reporter; AID 651957, 2012; 370,000 compounds, 0.17% hits; Nuclear receptor coactivator 2 (Homo sapiens), Q15596; inhibition, % at 9 µM;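 active means inhibition above the mean inhibition of all tested compounds plus 3 SD, set per campaign, cut at about 52% in these data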
COUP-TFII inh – NR2F2 transcriptional activity inhibitors, primary screen, cell-based, luciferase reporter, HEK293T, luminescence; AID 686940, 2013; 370,000 compounds, 0.7% hits; inhibition, % at 8.6 µM; HEK293T NGFI-A luciferase reporter; COUP transcription factor 2 (Homo sapiens), P24468;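 active means inhibition above a per-plate cutoff, mean inhibition of test wells between control levels plus 3 SD, cut at about 38% in these data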;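 further: cells cotransfected with COUP-TFII expression vector driving the NGFI-A reporter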
SRC3 inh – SRC3 coactivator transcriptional activity inhibitors, primary screen, cell-based, luminescence; inhibition, % at 3.6 µM; 360,000 compounds, 0.17% hits; AID 588352, 2011; HEK293 GAL4-SRC3 luciferase reporter; Nuclear receptor coactivator 3 (Homo sapiens), Q9Y6Q9;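 active means inhibition above a per-campaign cutoff, the mean of all compounds plus 3 SD, cut at about 60% in these data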;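 further: higher means less SRC3-driven luciferase light from the GAL4 reporter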
Gli-Sufu antag – Gli-Sufu pathway antagonists, primary screen, luciferase luminescence, Sufu-KO-LIGHT cells, uHTS; Sufu-KO-LIGHT fibroblasts, Gli luciferase reporter luminescence; inhibition, % at 5 µM; 340,000 compounds, 0.74% hits; AID 588413, 2011;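 active means inhibition above about 55%, limit read from the data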
NCOA1 inh – SRC1 coactivator transcriptional activity inhibitors, primary screen, cell-based, luminescence; Nuclear receptor coactivator 1 (Homo sapiens), Q15788; HEK293 GAL4-SRC1 luciferase reporter; inhibition, % at 3.6 µM; 360,000 compounds, 0.12% hits; AID 588354, 2011;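 active means inhibition above the campaign mean plus 3 SD, with each screening campaign given its own cutoff, cut at about 60% in these data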
NR5A2 inv ag – LRH-1 (NR5A2) inverse agonists, primary screen, cell-based, luminescence, HEK293T, StAR-luciferase reporter; LRH-1 transfected, 24 h; 360,000 compounds, 0.13% hits; inhibition, % at 3.6 µM; AID 602396, 2012; Nuclear receptor subfamily 5 group A member 2 (Homo sapiens), O00482;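 active means inhibition above the mean inhibition of all tested compounds plus 3 SD, cut at about 73% in these data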
Gal4-VP16 ctr – Gal4-VP16 luciferase reporter inhibitors, counter-screen for COUP-TFII antagonist project, cell-based, luminescence, HEK293; AID 687007, 2013; inhibition, % at 8.5 µM; 2,500 compounds, 25% hits; shares compounds with COUP-TFII inh; in the data active means inhibition above about 13%
NR2F2 inh conf – NR2F2 transcriptional activity inhibitors, confirmation, cell-based, luciferase reporter, HEK293, triplicate; inhibition, % at 8.5 µM; shares compounds with COUP-TFII inh; AID 687008, 2013; HEK293 NGFI-A luciferase reporter, luminescence; 2,500 compounds, 45% hits;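 active means mean inhibition over three repeats above a set limit taken from the earlier primary screen, cut at about 38% in these data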
Numbers stand for hits.

For Nc1cc(=O)[nH]c(SCc2ccc(Cl)cc2Cl)n1 the results were NCOA2 inhibitor inactive, COUP-TFII inh 48, SRC3 inh inactive, Gli-Sufu antag inactive, NCOA1 inh inactive, NR5A2 inv ag inactive, Gal4-VP16 ctr 16 and NR2F2 inh conf inactive.
Screening CCCCNC(=O)N1CCCC1C(=O)Nc1cccc(OC)c1 (stereo not drawn) returned NCOA2 inhibitor inactive and COUP-TFII inh inactive.
Cc1ccc(C2(c3ccc(C)cc3)CC2C(=O)Nc2ccc([N+](=O)[O-])cc2O)cc1 (stereo not drawn) was read as NCOA2 inhibitor inactive, COUP-TFII inh 67.0, SRC3 inh inactive, Gli-Sufu antag inactive, NCOA1 inh inactive, NR5A2 inv ag inactive, Gal4-VP16 ctr inactive and NR2F2 inh conf inactive.
`Cc1cc(N2CCN(C/C=C/c3ccccc3)CC2)n2ncnc2n1` gave NCOA2 inhibitor inactive, COUP-TFII inh 39.8, SRC3 inh inactive, Gli-Sufu antag inactive, NCOA1 inh inactive, NR5A2 inv ag inactive, Gal4-VP16 ctr inactive and NR2F2 inh conf inactive.
Screening CC(=O)NC1C(=O)N(Cc2ccccc2)c2ccc(Br)cc21 (stereo not drawn) returned NCOA2 inhibitor inactive, COUP-TFII inh 38, SRC3 inh inactive, Gli-Sufu antag inactive, NCOA1 inh inactive, NR5A2 inv ag inactive, Gal4-VP16 ctr inactive and NR2F2 inh conf inactive.
`N=c1ccn(Cc2ccc(Cl)c(Cl)c2)cc1` gave NCOA2 inhibitor inactive, COUP-TFII inh 49, SRC3 inh inactive, Gli-Sufu antag inactive, NCOA1 inh inactive, NR5A2 inv ag inactive, Gal4-VP16 ctr inactive and NR2F2 inh conf inactive.
Screening Cc1cc(-n2c(C)cc(C(=O)COc3cccnc3[N+](=O)[O-])c2C)no1 returned NCOA2 inhibitor inactive, COUP-TFII inh inactive, SRC3 inh inactive, Gli-Sufu antag inactive, NCOA1 inh inactive and NR5A2 inv ag inactive.
For O=C(Nc1ccc(Oc2ccccc2)cc1)c1cnc2n(c1=O)CCS2 the results were NCOA2 inhibitor inactive, COUP-TFII inh 43, SRC3 inh inactive, Gli-Sufu antag inactive, NCOA1 inh inactive, NR5A2 inv ag inactive, Gal4-VP16 ctr inactive and NR2F2 inh conf 38.
For CCCCCCCCCCOC(=O)Cn1c(COc2cccc(C)c2)[n+](C)c2ccccc21 the results were NCOA2 inhibitor inactive, COUP-TFII inh inactive, SRC3 inh inactive, NCOA1 inh inactive and NR5A2 inv ag inactive.
For CC(C)(C)c1ccc(Oc2ccc(NC(=O)c3ccccc3C(=O)O)cn2)cc1 the results were NCOA2 inhibitor 85, COUP-TFII inh 80, SRC3 inh inactive, Gli-Sufu antag inactive, NCOA1 inh inactive, NR5A2 inv ag inactive, Gal4-VP16 ctr 47 and NR2F2 inh conf inactive.
`O=C(NC1CC1)C1=C[C@H](C2CCCCC2)C[C@H](OCCCCO)O1` gave NCOA2 inhibitor inactive, COUP-TFII inh inactive, SRC3 inh inactive, Gli-Sufu antag inactive, NCOA1 inh inactive and NR5A2 inv ag inactive.
For CC(=O)Nc1sc2c(c1-c1nc3ccccc3s1)CCCN(C(C)C)C2 the results were COUP-TFII inh 45, Gal4-VP16 ctr inactive and NR2F2 inh conf inactive.
Screening O=C(c1ccc(F)c(F)c1)N1CCC(Oc2cccnc2)CC1 returned NCOA2 inhibitor inactive and COUP-TFII inh inactive.
`COc1cccc(N2CCN(c3ncnc4c3cnn4-c3ccc(C)cc3C)CC2)c1` gave NCOA2 inhibitor 69, COUP-TFII inh 97, SRC3 inh 79, Gli-Sufu antag inactive, NCOA1 inh inactive, NR5A2 inv ag inactive, Gal4-VP16 ctr 27 and NR2F2 inh conf 91.
